CHT PAM: CHT positive allosteric modulators, primary screen, cell-based, membrane potential dye, choline EC20 | CHT-expressing cells; stronger effect = higher value; LV-AA mutant CHT in HEK293 cells | B-score at 10 µM | hit rate 0.49% among 310,000;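 active = initial fluorescence not abnormally high and integrated response B-score, plate-corrected, over 3 SD above library mean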
ANO1 activ: TMEM16A chloride channel activators or potentiators, primary screen, cell-based, HTS | AID 623877, 2012 | B-score at 10 µM | HEK293 TMEM16A/YFP-H148Q/I152L, iodide quench fluorescence; stronger effect = lower value | hit rate 0.3% among 340,000;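 active = fluorescence-ratio B-score plate-corrected deviation score at least 3 library SD below zero, with starting fluorescence score within 5 deviations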;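 also: channel opened by trigger with iodide after compound preincubation; score built on the fluorescence ratio of max minus min over baseline; more negative score means more quench and so TMEM16A activation or potentiation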
Rce1 inhib: yeast Rce1p protease inhibitors, primary screen, biochemical, fluorescence, cell-free homogeneous | hit rate 0.27% among 290,000 | AID 2563, 2010 | CAAX prenyl protease 2 (Saccharomyces cerevisiae (strain ATCC 204508 / S288c)), Q03530 | yeast membranes, quenched prenylated peptide cleavage fluorescence | calls only;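 active = fall in fluorescence gain of 50% or more versus controls, with final raw signal at or below 3038400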;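 also: plate controls were neutral control wells for no effect and wells lacking membranes for full effect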
ANO1 block: TMEM16A chloride channel inhibitors, primary screen, cell-based, HTS; Anoctamin-1 (Mus musculus), Q8BHY3; HEK293 TMEM16A/YFP iodide influx fluorescence, ionomycin; normalized B-score (activity score, 25-100; higher = stronger inhibition) at 10 µM; hit rate 1.2% among 310,000; AID 588511, 2011;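 active = ratio plate-corrected score three or more library SD toward inhibition, starting fluorescence score within five deviations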;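 also: score derived from kinetic fluorescence span divided by baseline fluorescence per well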
CHT block: inhibitors of human choline transporter CHT; CHT-expressing cells, membrane potential dye, choline response; stronger effect = lower value; B-score at 10 µM; High affinity choline transporter 1 (Homo sapiens), Q9GZV3; AID 488975, 2010; hit rate 0.86% among 310,000;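 active = B-score over 3 SD under the library average, and starting fluorescence ratio not unusually high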;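 also: choline stimulus applied at its EC90 after an EC20 pre-addition; B-score computed on integrated fluorescence ratio after choline addition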
Kir21 block: inhibitors of mouse Kir2.1 inward-rectifier potassium channel. HEK293-Kir2.1, FluxOR thallium flux fluorescence; stronger effect = lower value. hit rate 0.85% among 310,000. B-score at 10 µM;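 active = fluorescence ratio B-score at or below minus 3 SD of library scores, with starting-brightness B-score within 2 SD, cut at about -4.2 in these data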;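 also: channel flux triggered by added potassium and thallium sulfate stimulus; B-score of peak minus minimum fluorescence over baseline after thallium stimulus; more negative B-score means stronger Kir2.1 block with less thallium influx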
TMEM16A reconf: TMEM16A chloride channel inhibitors, confirmation, cell-based, re-confirmation | HEK293 TMEM16A/YFP-H148Q, iodide quench fluorescence; ionomycin added to raise cell calcium | AID 652189, 2013 | inhibition, % at 10 µM | hit rate 39% among 2,300 | shares compounds with ANO1 block;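 active = mean duplicate percent inhibition, scaled so buffer wells are 0 and the reference blocker 100, over three buffer SD above buffer mean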
TMEM16A Ca cntr: calcium mobilization in TMEM16A/YFP HEK293 cells, confirmation, counter-screen for TMEM16A inhibitor project; calcium response (% of ionomycin), % at 10 µM; Fluo4 calcium mobilization; hit rate 2% among 2,300; AID 652231, 2013; shares compounds with ANO1 block;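 active = duplicate-averaged calcium signal over 20% of the ionomycin maximum, relative to buffer baseline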;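 also: each well's signal is peak minus trough fluorescence divided by its pre-addition baseline; 0% = buffer wells and 100% = ionomycin wells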
YFP-HEK293 quench: iodide YFP quench changes in parental YFP-HEK293, counter-screen for TMEM16A inhibitor project, cell-based. YFP ratio F(max-min)/F0 at 10 µM. AID 652233, 2013. ionomycin. 2,300 tested, under 10 active. shares compounds with ANO1 block;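 active = yellow fluorescent protein signal ratio exceeding the buffer control mean by over 5 SD of those controls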;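 also: ratio is mean of duplicate wells from kinetic YFP trace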
ClC-1 rat inh: ClC-1 chloride channel inhibition, selectivity assay for TMEM16A inhibitor project, cell-based, voltage-dependent ClC-1. shares compounds with ANO1 block. CHO ClC-1-YFP, iodide influx fluorescence quench; iodide control reads 0, buffer control 100. ratio percent, % at 10 µM. 2,300 tested, under 10 active. AID 652236, 2013;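 active = duplicate-mean ratio percent above the mean of iodide-only control wells, which defines zero, plus 5 of their SD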;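 also: higher percent means stronger block of ClC-1 iodide influx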
An asterisk follows results filed as active; i = inactive; . = no result shown. This is a sample that favours compounds with a hit; in the whole collection about 3.2% have one here.

SMILES	CHT PAM	ANO1 activ	Rce1 inhib	ANO1 block	CHT block	Kir21 block	TMEM16A reconf	TMEM16A Ca cntr	YFP-HEK293 quench	ClC-1 rat inh
Cc1ccc(C(=O)NC2CCCCCC2)cc1S(=O)(=O)N1CCOCC1	i	i	i	i	i	-0.88	.	.	.	.
COc1ccc(N2CCN(C(CNC(=O)CC(C)(C)C)c3ccc4c(c3)OCO4)CC2)cc1 (configuration not stated)	i	i	i	i	i	1.5	.	.	.	.
Cc1cccc(CN2C(=O)N/C(=C/c3ccc(C)s3)C2=O)c1	i	i	i	i	i	0.16	i	i	-0.84	8
COc1cc(C#N)ccc1OC(=O)C1CCN(C(=O)c2ccc(F)cc2)CC1	i	i	i	i	i	0.24	.	.	.	.
CCCS(=O)(=O)N1CCC(C(=O)NCCCOC)CC1	i	i	i	100*	i	-0.06	i	i	-0.92	-2
O=C(COC(=O)CCNS(=O)(=O)c1cccc(C(F)(F)F)c1)NC(=O)NC1CCCCC1	i	i	i	25*	i	-0.39	24%*	i	-1.3	-10
COc1ccccc1OCCCCOc1ccccc1F	i	i	i	i	i	1.1	.	.	.	.
CC1CCN(C(=S)NC(=O)c2cccc([N+](=O)[O-])c2)CC1	i	i	i	i	i	2	.	.	.	.
COc1ccc(O)c(C(=O)c2coc(=N)c(C(=O)Nc3ccc(SC(F)F)cc3)c2)c1	i	i	i	i	i	-1	i	i	-1.1	-58
Cc1ccc(C)c(C(=O)C(C)Sc2nc3nn(-c4ccccc4)c(=O)c-3c3n2CCCCC3)c1 (configuration not stated)	i	i	i	i	i	2.2	.	.	.	.
C=CCNC(=O)c1onc(CSc2ccc(F)cc2)c1C(=O)NCCOC	i	i	i	i	i	0.87	.	.	.	.
Cc1csc2c(N3CCN(C(=O)c4ccc(C(C)(C)C)cc4)CC3)ncnc12	i	i	i	100*	i	0.09	36%*	i	-1.1	-28
S=C(NCCc1ccc(Cl)cc1)Nc1ccc(Cl)cc1Cl	i	i	i	25*	i	-0.87	i	i	-0.97	-12
Cc1ccc(C)c(OCC(=O)NCCNC(=O)COc2cc(C)ccc2C)c1	i	i	i	100*	i	0.27	i	i	-1.2	-12
COc1ccc(CN2CC(C(=O)NCc3ccccn3)CC2=O)cc1 (configuration not stated)	i	i	i	100*	i	1.5	i	i	-1.1	-20
CCOC(=O)c1c(NC(=O)CC)sc2c1CCN(Cc1ccccc1)C2	i	i	i	i	i	-0.15	.	.	.	.
CCOC(=O)c1cc2c(nc1N)CC(C)(C)OC2	i	i	i	i	i	0.18	.	.	.	.
